PubChem BioAssay AID602229 (The Scripps Research Institute Molecular Screening Center, 2012)
The whole screen tested about 360,000 compounds, of which about 1,300 (0.36%) were called active.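 The calls were made as follows: active = inhibition above the mean of all tested compounds plus 3 SD (cut at about 70% in these data); inactive = the rest.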 For the sample, actives were picked, then their nearest neighbours and some compounds at random.

Target: Photoreceptor-specific nuclear receptor (Homo sapiens) (UniProt Q9Y5X4)
Sequence (Q9Y5X4 whole entry, looked up, the tested form may be a part): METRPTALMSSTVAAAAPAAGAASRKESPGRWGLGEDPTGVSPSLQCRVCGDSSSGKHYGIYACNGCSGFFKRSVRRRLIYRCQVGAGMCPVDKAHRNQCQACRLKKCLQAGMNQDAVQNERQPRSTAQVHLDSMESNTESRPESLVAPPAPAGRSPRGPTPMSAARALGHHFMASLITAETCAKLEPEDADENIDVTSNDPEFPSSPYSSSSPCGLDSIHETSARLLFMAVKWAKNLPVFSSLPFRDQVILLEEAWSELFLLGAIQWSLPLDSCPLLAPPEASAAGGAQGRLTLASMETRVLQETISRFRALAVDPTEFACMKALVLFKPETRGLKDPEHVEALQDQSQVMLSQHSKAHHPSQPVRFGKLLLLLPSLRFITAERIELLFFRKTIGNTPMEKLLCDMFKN
Test: NCOR release from NR2E3 in cells – cell-based, luminescence, CHO-S, Gal4-NCOR/VP16-NR2E3, primary screen (AID 602229);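 also: 0% = DMSO with NR2E3 transfected cells and 100% = cells lacking NR2E3 construct; higher means lower luciferase signal from less NR2E3 corepressor binding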
Conditions: CHO-S Gal4-NCOR/VP16-NR2E3 two-hybrid, luciferase; at 3.98 µM; stronger effect = higher value

Row | Compound | inhibition of corepressor binding
1 | N#C[C@]1(S(=O)(=O)c2ccccc2)C[C@@H]2ON=C(c3cccc(Br)c3)[C@@H]2C1 | 77.6% (active)
2 | COc1ccc(CC(=O)Nc2nc(-c3ccc(F)c(F)c3)cs2)cc1OC | 103% (active)
3 | C=C(Br)CN1CCN(CC(=C)Br)CC1 | -7.79% (inactive)
4 | CCN(Cc1ccccc1)S(=O)(=O)c1cc2c3c(c1)CCN3C(=O)CC2 | 13.4% (inactive)
5 | CCN(CC)S(=O)(=O)c1ccc(N(C)Cc2ccc(C(F)(F)F)cc2)nc1 | 91.6% (active)
6 | CC1CC1C(=O)OCC(=O)c1c(N)n(C)c(=O)n(C)c1=O (centres undefined) | 4.9% (inactive)
7 | COc1cccc(NS(=O)(=O)c2ccc(-c3coc(C)n3)cc2)c1 | 50.6% (inactive)
8 | COc1ccc(CCNC(=O)COC(=O)Cc2cc(OC)c(OC)c(OC)c2)cc1 | 0.01% (inactive)
9 | COCCNc1nc(-n2nc(C)cc2C)nc2sc3c(c12)CCCC3 | 91.3% (active)
10 | CCN(CC)S(=O)(=O)c1ccc(N(C)CCc2ccc(OC)c(OC)c2)nc1 | 14.8% (inactive)
11 | Cc1ccc([N+](=O)[O-])cc1S(=O)(=O)N1CCCN(C)CC1 | -11.3% (inactive)
12 | COc1ccc(C(=O)OCC(=O)Nc2cc(C)on2)cc1F | 20.3% (inactive)
13 | CCOC(=O)N1CCN(C(=O)C2CCN(Cc3ccc(OC)cc3OC)CC2)CC1 | 9.52% (inactive)
14 | Cc1ccc(S(=O)(=O)N2CCN(c3ncnc4ccccc34)CC2)cc1 | 89.9% (active)
15 | O=S(=O)(Nc1ccccc1N1CCOCC1)c1ccc(Cl)s1 | -7.37% (inactive)
16 | O=C(Nn1cnnc1)c1cc(Cl)ccc1Cl | -4.56% (inactive)
17 | CC(C)c1ccc(NC(=O)[C@@H](NC(=O)N2CC(=O)Nc3ccccc32)C(C)C)cc1 | -32.4% (inactive)
18 | CC(=O)N1CCN(C(=O)c2cccc(S(=O)(=O)Nc3ccc(C)cc3)c2)CC1 | -16.4% (inactive)
19 | CCCN(CC(=O)Nc1ccc(C(N)=O)cc1)CC(=O)Nc1ccccc1C | 12.9% (inactive)
20 | CCCCN1C(=O)CC(N2CCOCC2)C1=O (centres undefined) | -4.28% (inactive)

Row | Compound | inhibition of corepressor binding
21 | O=C1CSC(c2cccc(F)c2)N1c1ccccc1F (centres undefined) | -28.1% (inactive)
22 | N#Cc1cccc(CSc2nnc(CCCO)n2-c2ccccc2)c1 | 1.83% (inactive)
23 | COc1ccc(CNC(=O)COc2cccnc2[N+](=O)[O-])cc1 | -7.82% (inactive)
24 | COc1ccc(F)cc1S(=O)(=O)N1CCCCC1 | 4.16% (inactive)
25 | Oc1c(Cl)cc(Cl)c(Cl)c1Cc1c(O)c(Cl)cc(Cl)c1Cl | 90.7% (active)
26 | CC[C@]1(c2ccccc2OC)C(=O)N(C(=O)OC)N1C(=O)OC | 14.9% (inactive)
27 | Cn1nccc1C(=O)NC1CCCc2c1cnn2-c1ccc(F)cc1F (centres undefined) | 107% (active)
28 | Cc1ccc(NS(=O)(=O)c2ccc3c(c2)n(C)c(=O)c(=O)n3C)c(C)c1 | 10.7% (inactive)
29 | O=C(NCc1ccccc1)c1cccc(NC(=O)C2CCCCC2)c1 | -12.6% (inactive)
30 | Cc1csc(NC(=O)CSc2ccc(-c3ccc(F)cc3)nn2)n1 | 11.9% (inactive)
31 | CCC1CCCCN1C(=O)CSc1nc(C)cc(C)n1 (centres undefined) | 7.45% (inactive)
32 | COc1cccc(CNS(=O)(=O)c2ccc3c(c2)CC(C)N3C(=O)C2CCC2)c1 (centres undefined) | 87.5% (active)
33 | CC(C(=O)N1CCOCC1)N1c2cccc3cccc(c23)S1(=O)=O (centres undefined) | -0.03% (inactive)
34 | Cc1cc(C)n(CCC(=O)N2CCN(S(=O)(=O)c3ccc(C)c(C)c3)CC2)n1 | 3.36% (inactive)
35 | Cc1nc(CNS(=O)(=O)c2ccc(Oc3ccccc3)cc2)cs1 | 92.4% (active)
36 | Cc1ccc(NC(=O)C(C)Sc2nnc(C3CC3)n2C2CC2)cc1S(=O)(=O)N1CCOCC1 (centres undefined) | 13% (inactive)
37 | O=C(Nn1cnc2ccccc2c1=O)c1ccc([N+](=O)[O-])cc1Cl | -16.8% (inactive)
38 | OC[C@@H]1CN(Cc2ccc(-c3ccccc3)cc2)C[C@H](n2cnc3c(NC4CCCC4)ncnc32)O1 | 91.4% (active)
39 | COc1ccc(C(=O)NC2CC(C)(C)Cc3c2cnn3-c2ccccc2C)o1 (centres undefined) | -34.2% (inactive)
40 | COc1ccc(C(C(=O)NCC2CCCO2)N(C(=O)Cn2nnc3ccccc32)c2ccc(NC(C)=O)cc2)cc1OC (centres undefined) | -35.2% (inactive)

Row | Compound | inhibition of corepressor binding
41 | Cc1cc(C)c(C)c(S(=O)(=O)Nc2cccnc2)c1C | -21.1% (inactive)
42 | O=C(COc1ncnc2ccccc12)NC(=O)NCc1ccccc1 | 9.2% (inactive)
43 | CC(C)OC(=O)c1ccc(NCc2cc(O)ccc2O)cc1Cl | -8.58% (inactive)
44 | COc1ccc(N(C)S(=O)(=O)c2ccc3c(c2)CC(C)N3C(=O)C2CC2)c(OC)c1 (centres undefined) | -11.9% (inactive)
45 | O=C(c1cc(COc2c(F)cccc2F)on1)N1CCSCC1 | -9.64% (inactive)
46 | COC(=O)c1ccc2c(c1)S(=O)(=O)NC2C (centres undefined) | 1.74% (inactive)
47 | Cc1c(NC(=S)NCc2ccc(F)cc2)cccc1[N+](=O)[O-] | -17.5% (inactive)
48 | CN(C)c1ccc(NC(=S)N(CCc2ccccc2)C2CC(=O)N(c3c(Cl)cccc3Cl)C2=O)cc1 (centres undefined) | 0.55% (inactive)
49 | Oc1ccc(Br)cc1/C=N/Nc1ccccn1 | 87.1% (active)
50 | CS(=O)(=O)c1ccc2nnn(OCC(=O)Nc3cccc(C#N)c3)c2c1 | -3.52% (inactive)
51 | O=C(Nc1ccccc1C(=O)N1CCCCCC1)c1ccccc1Cl | -5.45% (inactive)
52 | COc1ccc(S(=O)(=O)Nc2cccnc2)c(Cl)c1Cl | -20.2% (inactive)
53 | CCOC(=O)C(CO)NC(=O)C1(NC(C)=O)CCCC1 (centres undefined) | -34.7% (inactive)
54 | NC(=S)c1ccc(C(N)=S)o1 | -5.1% (inactive)
55 | CCN(CC)S(=O)(=O)c1ccc(N(C)Cc2cccc(OC)c2OC)nc1 | 2.59% (inactive)
56 | O=C(NCc1ccccc1)C(=O)NCC1OCCN1S(=O)(=O)c1ccc(Br)cc1 (centres undefined) | 10.3% (inactive)
57 | O=C(c1ccco1)N1CCN(CC(=O)N(C2CCCCC2)C2CCS(=O)(=O)C2)CC1 (centres undefined) | -15.5% (inactive)
58 | CCOC(=O)c1cccc(NS(=O)(=O)c2c(C(=O)N3CCCCCC3)c(C)n(C)c2C)c1 | -3.88% (inactive)
59 | Cn1cc(CN2CCCCC2c2ccccn2)c(-c2ccc3c(c2)OCCO3)n1 (centres undefined) | -4.51% (inactive)
